GSIS activator – primary screen for activators of insulin secretion dependent on glucose, INS-1E cells, GLuc reporter luminescence; activation, % at 16.6 µM; hit rate 0.61% among 370,000; AID 743287; INS-1E GLuc reporter insulin secretion, 2-3 h;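 active means lowest replicate activation of at least 40%, so every replicate reaches that level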
NSD2 HMT inh – inhibitors of human histone methyltransferase NSD2. NSD2 peptide methylation, AlphaScreen, 120 min. O96028. hit rate 0.54% among 310,000. AID 743445. inhibition, % at 12.5 µM; in the data active means inhibition above about 50%
Env fusion inh – inhibitors of HIV Env-mediated cell fusion; HeLa-JRFL Env/CEM21 cell fusion, luciferase; inhibition, % at 12.3 µM; hit rate 1.1% among 360,000;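 active means mean replicate inhibition score of at least 50 and every replicate individually at or above 50; inconclusive means only one of the two criteria met; inactive means mean below 50 and not all replicates reaching 50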
AF4-AF9 inh – blocks AF4 peptide binding to human AF9; P42568; AlphaScreen, biotin-AF4 peptide binding to FLAG-AF9; inhibition, % at 10 µM; hit rate 0.47% among 350,000; AID 651704;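 active means every replicate reaching a set inhibition limit, whatever the replicate mean, cut at about 25% in these data; inconclusive means mean inhibition reaches that limit but some replicates miss it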
PGC1a acetyl inh – lowers PGC1a acetylation signal in U2OS cells; AlphaScreen anti-acetyl-lysine; with virally co-expressed GCN5 acetyltransferase; inhibition, % at 15.6 µM; hit rate 0.17% among 350,000;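 active means every replicate shows inhibition of at least 40%; inconclusive means mean inhibition at least 40% but some replicate below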
AlphaScreen intf – AlphaScreen signal interference counter-screen hit. shares compounds with AF4-AF9 inh. AID 720494. hit rate 45% among 530. signal luminescence. AC50, µM (doses to about 12 µM); cut-off not given, nearly all actives have AC50 up to about 14 µM
AlphaScreen art – counter-screen for NSD2 inhibitors: AlphaScreen artifacts. AlphaScreen artifact counterscreen, preloaded methylated H4 peptide. hit rate 9.4% among 1,500. AID 1053174. AC35, µM (titrated, usually from 10 µM). shares compounds with NSD2 HMT inh; call rule not given here
A number is an active result; . = inactive; ? = inconclusive; / = no result given. The list is not random: actives were taken first. Their share in the collection is about 2.1%.

SMILES | GSIS activator | NSD2 HMT inh | Env fusion inh | AF4-AF9 inh | PGC1a acetyl inh | AlphaScreen art | others
CCN1CCN(c2ccc(N)cc2C)CC1 | . | 60 | . | 43 | . | . | AlphaScreen intf=12µM
CC(C)n1c(=O)c(C=Nc2ccc(S(N)(=O)=O)cc2)c(O)n(Cc2ccco2)c1=O | / | 67 | . | . | / | .
Cn1c(O)c(/C=C2\C=Nc3ccc(Br)cc32)c(=O)n(C)c1=O | . | . | . | . | . | /
Cn1c(O)c(/C=C/C=Nc2ccccc2)c(=O)n(C)c1=S | . | 55 | . | / | / | .
BrCCc1ccccc1 | . | / | / | / | . | /
CCN1C[C@]2(CO)CC[C@H](OC)[C@@]34C2[C@H](OC)[C@@](O)(C13)[C@@]1(O)C[C@H](OC)[C@H]2C[C@@H]4[C@@H]1[C@H]2OC | . | 57 | . | . | . | .
CC1(C)CC(=O)C2=C(C1)NC(=O)C21C(C(=O)OC(C)(C)C)=C(N)Oc2ccc(Br)cc21 (configuration not stated) | . | 62 | . | / | . | .
Cc1ccc(/C=C2/C(=O)NC(=O)N(C)C2=O)cc1 | . | . | . | . | / | /
CCc1ccccc1N1C(=O)NC(=O)/C(=C\c2cc(C)n(C)c2C)C1=O | . | . | / | . | / | /
CN1C(=O)NC(=O)/C(=C/c2ccc([N+](=O)[O-])o2)C1=O | . | 59 | . | . | / | .
O=c1[nH]c(=S)[nH]c(O)c1N=Nc1cc(S(=O)(=O)Nc2ccc(Cl)cc2)ccc1Cl | . | 66 | . | . | . | .
Cc1ccc(N2C(=O)NC(=O)/C(=C/c3ccoc3)C2=O)cc1 | . | 90 | . | . | ? | .
CCNC(=S)NCCC1=c2ccccc2=N/C1=C\c1c(O)n(C)c(=O)n(C)c1=O | / | 55 | . | . | . | .
COCCCNC(=O)c1c(NC(=O)c2ccccc2Cl)n(Cc2ccccc2)c2nc3ccccc3nc12 | / | . | . | / | / | /
OC1CN2CCC(O)C2C(O)C1O (configuration not stated) | . | / | / | . | / | /
COCCNC(=O)c1c(NC(=O)c2ccco2)n(Cc2ccccc2)c2nc3ccccc3nc12 | / | 113 | / | / | / | .
COc1ccc(C[C@@H]2c3cc(O)c(OC)cc3CCN2C)cc1O | / | / | / | . | / | /
c1ccc(C2c3ccccc3-n3nncc3CN2CC2CCCCC2)cc1 (configuration not stated) | . | / | . | . | . | /
CN1C(=O)/C(=C\c2ccc(Br)s2)C(=O)NC1=S | . | . | . | . | . | /
Fc1ccccc1N1CCN(Cc2ccc3c(c2)OCO3)CC1 | / | . | . | / | / | /
CCCCn1c(NS(=O)(=O)c2ccccc2)c(C(=O)OCC)c2nc3ccccc3nc21 | . | 99 | / | / | / | .
CCc1ccc(N2C(=O)NC(=O)/C(=C\C=C\c3ccco3)C2=O)cc1 | . | 54 | . | . | . | .
O=C1NC(=S)NC(=O)C1=Cc1ccc(Br)s1 | . | 52 | . | . | . | .
CSc1ncc(/C=C2/C(=O)NC(=O)N(c3ccc(C)cc3)C2=O)cn1 | . | . | . | . | . | /
O=C1NC(=O)C(=Cc2ccc(SC3CCCCC3)o2)C(=O)N1 | . | 62 | . | . | / | .
SMILES | GSIS activator | NSD2 HMT inh | Env fusion inh | AF4-AF9 inh | PGC1a acetyl inh | AlphaScreen art | others
CCCCn1c(=O)c(C=Nc2ccc(Cl)cc2)c(O)n(Cc2ccco2)c1=O | . | / | . | . | / | /
NS(=O)(=O)c1ccc(N=Nc2c(O)[nH]c(=S)[nH]c2=O)cc1 | . | . | . | . | . | /
CCCCSP1(=S)NCCCO1 (configuration not stated) | / | . | / | / | . | /
CCCCn1c(NC(=O)c2ccc(Br)o2)c(C(=O)OCC)c2nc3ccccc3nc21 | . | / | . | . | / | /
CCC(C)NC(=O)c1c(N)n(CCCOC)c2nc3ccccc3nc12 (configuration not stated) | / | 106 | . | / | . | .
CNCC1(c2ccccc2)CCCC1 | / | . | . | / | . | /
COc1ccc2c(C)c(CC(=O)N3C[C@H]4C[C@@H](C3)c3cccc(=O)n3C4)c(=O)oc2c1 | / | / | / | . | . | /
Cc1onc(-c2c(Cl)cccc2Cl)c1/C(N)=N/OC(=O)N(C)C | . | . | . | . | . | /
COC(=O)C1=C(c2ccc(OC)c(OC)c2)C[C@@H]2CC[C@H]1N2C(=O)NCCO | . | / | ? | . | . | /
Cc1cc(C)cc(N2C(=O)NC(=O)/C(=C\C=C\c3ccco3)C2=O)c1 | . | 72 | / | . | . | .
Cc1cc(/C=C2\C(=O)NC(=O)N(c3ccccc3F)C2=O)c(C)n1-c1cc(C(=O)O)cc(C(=O)O)c1 | . | 62 | . | . | / | .
O=[N+]([O-])c1ccc(C2[C@H]3C(c4ccccc4)=NC4(CCCCC4)N23)cc1 (some centres not stated) | . | . | . | . | / | /
Cc1ccc(N2C(=O)NC(=O)/C(=C/c3cnn(-c4ccc(C)cc4)c3)C2=O)cc1 | . | 51 | . | / | / | .
CN1CCN(c2ncnc3c2cnn3C)CC1 | . | 76 | . | / | . | .
CNCCCc1ccccc1 | / | 103 | . | / | . | .

Source: PubChem (Broad Institute)
